# A selection: hits, their analogues and other compounds. The true share with any hit is near 3.1%.
# ARNT TACC3 PPI – disrupts binding between human ARNT and TACC3; AlphaScreen His-ARNT PAS-B/GST-TACC3 binding, luminescence; TACC3 fragment carries E629A point mutation; inhibition, % at 9.99 µM; hit rate 0.66% among 390,000;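 active = mean inhibition of replicates at least 50% and at least half of replicates each reaching 50%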
# HSP90 inh – blocks HSP90-mediated luciferase refolding in reticulocyte lysate; Rabbit reticulocyte lysate, luciferase refolding luminescence, 3 h; inhibition, % at 5.6 µM; hit rate 0.91% among 290,000; AID 1789;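 active = inhibition above the screen-wide mean plus 3 SD, computed separately per campaign, cut at about 16% in these data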;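 also: inhibitors lower the luminescence because luciferase stays unfolded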
# HSF1 activator – increases HSF-1 driven luciferase reporter signal; NIH3T3-HGL HSF-1 luciferase reporter, MG132, 8 h; 100% = twice DMSO control signal; activation, % at 9 µM; hit rate 1.7% among 300,000; AID 504408;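 active = mean replicate activation of at least 50% with a set share of replicates each reaching 50%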
# HIF act – HIF pathway transcriptional activation; U2OS HRE-luciferase reporter, luminescence; normalized: DMSO 0%, desferrioxamine 100%; activation, % at 7.5 µM (by protocol); hit rate 0.32% among 300,000; AID 1910;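 active = mean activation of at least 10% of the iron chelator positive control signal, with at least half of replicates also reaching 10%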
# HSF1 inh – HSF1 inhibition. activity change, negative = inhibition, % at 7.5 µM (by protocol). hit rate 0.77% among 300,000. NIH3T3-HGL HSE-luciferase, MG132-induced, luminescence 8 h; stronger effect = lower value;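 active = more than half of replicate wells show activity change below -50%, luminescence cut by over half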;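 also: luciferase reports HSF-1 transcriptional activity via heat shock element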
# A number is an active result; 0 = inactive; - = not tested or not shown.
SMILES,ARNT TACC3 PPI,HSP90 inh,HSF1 activator,HIF act,HSF1 inh
FC(F)Oc1ccc(NC(=S)Nc2ccc3cn[nH]c3c2)cc1,0,0,0,9.8,0
COc1ccc2cc(CN(Cc3ccco3)C(=S)NCC3CCCO3)c(=O)[nH]c2c1 (configuration not stated),0,0,55,0,0
CN(C)CC(=O)N1[C@@H]2c3ccc(-c4ccccc4)c(=O)n3C[C@@H]2[C@@H](CO)[C@@H]1C(=O)NC1CCC1,0,-,-,-,-
Cc1ccc(COc2ccc(Br)cc2/C=N/O)cc1,-,0,93.5,0,0
O=C(C[C@H]1C=C[C@@H](NC(=O)CN2CCOCC2)[C@@H](CO)O1)NC1CCC1,0,-,-,-,-
Cc1ccccc1S(=O)(=O)NCC[C@H]1CC[C@H](NC(=O)Nc2cccc(Cl)c2)[C@H](CO)O1,0,-,-,-,-
COc1ccc(S(=O)(=O)Nc2ccc3c(c2)[C@@H]2C[C@H](CC(=O)NCC4CC4)O[C@H](CO)[C@@H]2O3)cc1,0,-,-,-,-
N#CC1=C(N)N(c2ccc(Oc3ccccc3)cc2)C(=O)C1,0,0,0,0,-89
COc1ccc(C2Nc3ccccc3NC3=C2C(=O)CC(C)(C)C3)cc1O (configuration not stated),47,0,0,0,0
O=[N+]([O-])c1c(Nc2cccc(O)c2)cc(Cl)c2nonc12,0,0,164,0,0
Oc1ccc(Cl)c2cccnc12,0,-,-,-,-
CC[C@@]1(O)C(=O)OCc2c1cc1n(c2=O)Cc2cc3c(N)cccc3nc2-1,0,-,50,17,0
Clc1ccc(-c2nnc(SCc3nc4ccccc4[nH]3)o2)c(Cl)c1,0,0,75,0,0
COc1cccc(/C=N/Nc2nc3ccccc3n3cnnc23)c1,0,0,0,360,0
CCC(=O)N[C@@H]1C=C[C@H](CC(=O)NCc2cc(F)cc(F)c2)O[C@@H]1CO,0,-,-,-,-
Cc1oc2ccc(OCc3cccc(Cl)c3)cc2c1C(=O)O,0,0,0,0,0
N=c1c(C(=O)NCC2CCCO2)cc2c(=O)n3ccccc3nc2n1Cc1ccc(Cl)cc1 (configuration not stated),0,0,57,0,0
CCc1cc(C)cc(OCCNC(=O)c2cncc(Br)c2)c1,0,0,0,0,-62
Cc1cc(C(=O)CN2C(=O)NC(C)(c3ccccc3)C2=O)c(C)n1CC1CCCO1 (configuration not stated),0,0,0,0,0
c1ccc2c(CSc3nnc(-c4ccncc4)o3)cccc2c1,0,0,59,0,0
CCN(CC)CCNCc1cc(Cl)ccc1OCc1ccccc1F,0,0,0,0,-61
c1ccc2c(c1)CC1(CCCCC1)n1nnnc1-2,0,0,0,0,-59
COc1ccc2[nH]c3c(=O)n(Cc4ccc(C(=O)N5CCCCCC5)cc4)c(=S)[nH]c3c2c1,0,0,0,0,0
CC(=O)Nc1ccc(NC(=O)/C=C/c2ccccc2)cc1,0,0,0,0,0
Cc1ccnc(N=Cc2nc(-c3ccccc3Br)oc2O)c1,-,0,0,0,0
SMILES,ARNT TACC3 PPI,HSP90 inh,HSF1 activator,HIF act,HSF1 inh
O=C(O)COc1ccc2occ(C(=O)c3ccccc3)c2c1,0,0,0,0,0
C[C@@H]1CN([C@@H](C)CO)C(=O)c2cc(NS(=O)(=O)c3ccccc3)ccc2O[C@@H](C)CCCCO[C@H]1CN(C)C(=O)Nc1cccc2ccccc12,0,-,-,-,-
CC1CCN(c2ccc(C=O)o2)CC1,0,0,58,0,0
C/C(=N/NC(=O)c1ccc2c(c1)OCCO2)c1ccc([N+](=O)[O-])cc1,0,0,0,0,-66.7
O=C(c1ccco1)N1CCN(c2nc(C3CC3)nc3c2nnn3Cc2ccccc2Cl)CC1,0,0,0,0,0
C[C@H](NC(=O)C[C@@H]1CC[C@H]2[C@@H](COC[C@@H](O)CN2C(=O)Nc2ccccc2)O1)c1ccccc1,0,-,-,-,-
COc1ccc(CC(=O)NNC(=S)NCC2CC2)cc1OC,0,0,0,30,0
C[C@@H]1CN([C@@H](C)CO)C(=O)Cc2cc(NS(=O)(=O)c3cn(C)cn3)ccc2O[C@H]1CN(C)Cc1ccc(C(F)(F)F)cc1,0,-,-,-,-
CCOC(=O)c1cccc(NC(=O)CCS(=O)(=O)c2ccc(Br)s2)c1,0,0,0,0,-92
Cc1c2c(nc3ccccc13)CCC(C(C)(C)C)C2 (configuration not stated),0,0,56.9,0,0
C[C@@H]1CN([C@@H](C)CO)C(=O)c2cccc(NC(=O)C3CCCCC3)c2O[C@H]1CN(C)C(=O)Nc1ccc(F)cc1,0,-,-,-,-
Cc1ccc(S(=O)(=O)Nc2ccc3c(c2)C(=O)N([C@@H](C)CO)C[C@@H](C)[C@H](CN(C)S(=O)(=O)c2ccc(F)cc2)OCCCC[C@H](C)O3)cc1,0,-,-,-,-
Cc1ccc(-c2cnc3c(c2)C(=O)N([C@@H](C)CO)C[C@@H](C)[C@@H](CN(C)S(C)(=O)=O)O3)cc1,0,-,-,-,-
O=C(Nc1ccc2c(c1)OCCO2)C1CC1c1ccccc1 (configuration not stated),0,0,0,0,0
COCC#Cc1cnc2c(c1)C(=O)N([C@H](C)CO)C[C@H](C)[C@H](CN(C)C(=O)c1cccc(F)c1)O2,0,-,-,-,-
CC1CCN(Cc2nnnn2CCCC(=O)NCC(C)(C)N2CCOCC2)CC1,0,0,0,0,0
CCOC(=O)c1c(CSCc2ccccc2)oc2ccc(O)c(CN(C)C)c12,0,0,0,0,-79
CN(C)c1ccc(CNC(=O)CCS(=O)(=O)c2ccc3c(c2)oc(=O)n3C)cc1,0,0,0,33,0
COc1ccc(/C=N/NC(=O)CNS(=O)(=O)c2ccccc2)cc1,0,-,-,-,-
Cc1cccc(-c2ccc([C@H]3[C@@H](CO)N4CCCCN(S(=O)(=O)c5cccs5)C[C@@H]34)cc2)c1,0,-,-,-,-
NNc1nc(-c2ccccc2)c2cc(Br)ccc2n1,0,0,0,0,0
Cc1ccsc1C(=O)Nc1ccc2c(c1)OCCO2,0,0,51,0,0
CCCCC(=O)Nc1ccc(NC(=O)CC)cc1OC,0,0,0,18,0
Cc1cccc(CS(=O)(=O)c2ncc(Cl)c(C(=O)NCc3ccccc3)n2)c1,0,0,327,0,0
C[C@@H]1CN([C@@H](C)CO)S(=O)(=O)c2ccc(-c3cncnc3)cc2O[C@@H]1CN(C)C(=O)C1CCC1,0,-,-,-,-
C[C@H](CO)N1C[C@H](C)[C@H](CN(C)S(=O)(=O)c2cn(C)cn2)Oc2ncc(C3=CCCC3)cc2C1=O,0,-,-,-,-
CSc1nsc(SCC(=O)NCc2ccccc2)n1,0,0,0,0,0
C/C=C/c1cccc(-c2nc(C(=O)NCc3ccncc3)cc3c2[C@H](CCO)N([S@@](=O)C(C)(C)C)C3)c1,52.0,-,-,-,-
